{"source": "ChEMBL document CHEMBL1961873", "about": "“Compounds: GSK PKIS; Assays: Nanosyn kinase panel” (2012)", "note": "Several values for one entry are separate records, joined by “and”; a condition that tells them apart may be missing. Equal entries are not always repeated.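 Further: values are mean inhibition of human MER kinase, from the GSK PKIS profiling panel.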", "data": [{"target": "T1, Tyrosine-protein kinase Mer (Homo sapiens) (UniProt Q12866)", "T1 sequence (whole entry)": "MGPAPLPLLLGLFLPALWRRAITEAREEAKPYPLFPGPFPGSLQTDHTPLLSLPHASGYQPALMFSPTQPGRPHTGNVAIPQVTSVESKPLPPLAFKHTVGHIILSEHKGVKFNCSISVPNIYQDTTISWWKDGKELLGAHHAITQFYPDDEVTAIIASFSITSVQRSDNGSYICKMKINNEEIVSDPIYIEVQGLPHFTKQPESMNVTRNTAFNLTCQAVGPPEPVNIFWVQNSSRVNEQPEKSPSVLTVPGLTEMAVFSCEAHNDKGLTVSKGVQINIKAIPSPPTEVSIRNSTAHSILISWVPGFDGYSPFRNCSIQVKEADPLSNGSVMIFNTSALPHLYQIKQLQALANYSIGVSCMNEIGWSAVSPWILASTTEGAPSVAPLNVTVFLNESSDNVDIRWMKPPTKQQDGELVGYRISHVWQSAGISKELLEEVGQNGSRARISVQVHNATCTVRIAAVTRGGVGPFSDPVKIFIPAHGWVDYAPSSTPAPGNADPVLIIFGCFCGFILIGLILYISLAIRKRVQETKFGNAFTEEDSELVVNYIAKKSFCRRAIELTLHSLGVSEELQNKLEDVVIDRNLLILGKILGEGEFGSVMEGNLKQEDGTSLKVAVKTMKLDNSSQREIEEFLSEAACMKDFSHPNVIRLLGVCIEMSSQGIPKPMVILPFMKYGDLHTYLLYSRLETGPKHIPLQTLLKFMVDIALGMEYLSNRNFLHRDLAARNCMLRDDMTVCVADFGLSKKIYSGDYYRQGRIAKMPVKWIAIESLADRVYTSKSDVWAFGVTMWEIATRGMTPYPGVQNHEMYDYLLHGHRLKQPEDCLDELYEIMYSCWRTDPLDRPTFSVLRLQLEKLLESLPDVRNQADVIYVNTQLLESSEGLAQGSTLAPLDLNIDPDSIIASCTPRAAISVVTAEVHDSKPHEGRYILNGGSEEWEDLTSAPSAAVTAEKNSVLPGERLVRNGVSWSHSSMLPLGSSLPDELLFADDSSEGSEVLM", "conditions": "at 1 µM", "values": [{"smiles": "CCS(=O)(=O)c1ccc(OC)c(Nc2ncc(-c3cccc(F)c3)o2)c1", "inhibition": "9.7%"}, {"smiles": "CC1(C)CC(n2cnc(-c3ccc(F)cc3)c2-c2ccnc(N)n2)CC(C)(C)N1", "inhibition": "3.06%"}, {"smiles": "Fc1ccc(Nc2nccc(-c3c(-c4ccc(C(F)(F)F)cc4)nn4ncccc34)n2)cc1F", "inhibition": "2.81%"}, {"smiles": "CCOc1ccc2c(-c3ccnc(Nc4cc(OC)cc(C(F)(F)F)c4)n3)cnn2n1", "inhibition": "4.18%"}, {"smiles": "CS(=O)(=O)CCNCc1ccoc1-c1ccc2ncnc(Nc3ccc(OCc4ccccc4)cc3)c2c1", "inhibition": "25.2%"}, {"smiles": "Cc1ccc(-c2cc3c(NC(=O)C4CC4)ncnc3o2)cc1", "inhibition": "6.56%"}, {"smiles": "O=C(O[C@H]1CN[C@H](C#Cc2cc3ncnc(Nc4ccc(OCc5cccc(F)c5)c(Cl)c4)c3s2)C1)N1CCOCC1", "inhibition": "5.1%"}, {"smiles": "COc1ccc(Nc2ncc(-c3ccccc3)o2)cc1OC", "inhibition": "5.18%"}, {"smiles": "O=C(O[C@H]1CN[C@H](C#Cc2cc3ncnc(Nc4ccc5c(ccn5Cc5cc(F)ccc5F)c4)c3s2)C1)N1CCOCC1", "inhibition": "3.33%"}, {"smiles": "Cc1c2ccc(N(C)c3ccnc(Nc4cccc(S(N)(=O)=O)c4)n3)cc2nn1C", "inhibition": "61.9%"}, {"smiles": "OCCCNc1nccc(-c2c(-c3ccc(F)cc3)nn3cc(C(F)(F)F)ccc23)n1", "inhibition": "5.36%"}, {"smiles": "O=C(O[C@H]1CN[C@H](C#Cc2cc3ncnc(Nc4ccc5c(cnn5Cc5ccccc5)c4)c3s2)C1)N1CCOCC1", "inhibition": "9.62%"}, {"smiles": "CCS(=O)(=O)c1ccc(OC)c(Nc2ncc(-c3cccc(C(C)=O)c3)o2)c1", "inhibition": "2.12%"}, {"smiles": "CS(=O)(=O)CCNCc1ccc(-c2ccc3ncnc(Nc4ccc(OCc5ccccc5)cc4)c3c2)o1", "inhibition": "43.7%"}, {"smiles": "Cn1c(-c2nonc2N)nc2cnccc21", "inhibition": "3.84%"}, {"smiles": "COc1cc2c(cc1Nc1nc(Nc3cccc(F)c3C(N)=O)c3cc[nH]c3n1)N(C(=O)CN1CCN(C(C)C)CC1)CC2", "inhibition": "3.27%"}, {"smiles": "Fc1cccc(COc2ccc(Nc3ncncc3C#Cc3ccccc3)cc2Cl)c1", "inhibition": "2.67%"}, {"smiles": "CS(=O)(=O)Nc1ccc(-c2ccc3c(NC(=O)C4CC4)n[nH]c3c2)cc1", "inhibition": "3.15%"}, {"smiles": "CCCNc1cccc(-n2ncc3c(N/N=C/c4ccncc4)ncnc32)c1", "inhibition": "25.6%"}, {"smiles": "Nc1ncnc2occ(-c3ccc(NC(=O)Nc4cc(C(F)(F)F)ccc4F)cc3)c12", "inhibition": "34.7% and 21.6%"}, {"smiles": "NS(=O)(=O)c1cccc(N/C=C2\\C(=O)Nc3ccccc32)c1", "inhibition": "8.24%"}, {"smiles": "COc1cc(N2CCN(C(C)C)CC2)ccc1Nc1nc(Nc2cccc3ncccc23)c2cc[nH]c2n1", "inhibition": "2.09%"}, {"smiles": "CN1CCC(C(=O)Nc2n[nH]c3nc(-c4ccc(O)cc4)c(Br)cc23)CC1", "inhibition": "4.17% and 6.1%"}, {"smiles": "CCn1c(-c2nonc2N)nc2cncc(C(=O)NCCNC)c21", "inhibition": "3.22%"}, {"smiles": "CCN1CCC(C(=O)Nc2n[nH]c3nnc(-c4cccc(F)c4F)cc23)CC1", "inhibition": "2.84%"}, {"smiles": "CNC(=O)c1sc(-n2cnc3cc(OC)c(OC)cc32)cc1OCc1ccccc1C(F)(F)F", "inhibition": "2.64%"}, {"smiles": "N#Cc1ccc2c(-c3ccnc(NC4CC4)n3)c(-c3ccc(F)cc3)nn2c1", "inhibition": "2.56%"}, {"smiles": "COc1ccc2ncn(-c3cc(O[C@H](C)c4ccccc4C(F)(F)F)c(C(N)=O)s3)c2c1", "inhibition": "2.59%"}, {"smiles": "c1cnn2ncc(-c3ccnc(NCCCN4CCOCC4)n3)c2c1", "inhibition": "-0.16%"}, {"smiles": "O=C(Nc1n[nH]c2nnc(-c3cccnc3)cc12)C1CC1", "inhibition": "1.8%"}, {"smiles": "CS(=O)(=O)CCNCc1ccc(-c2ccc3ncnc(Nc4ccc(OCc5cccc(C(F)(F)F)c5)cc4)c3c2)o1", "inhibition": "7.4%"}]}]}
